Among the data in PubChem BioAssay (EPA / NIEHS) are outcome and AC50 values, retold here.

What all share (conditions): primary human HUVEC with PBMC; actives raise or lower the signal
A short description of experiment [1]: BSK_LPS_PGE2: BioMAP Diversity Plus: LPS Assay for Prostaglandin E2 (PGE2) Biomarker Activity (AID 2283082). Summed up: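 Compounds were added to the LPS co-culture of endothelium and PBMC, and PGE2 was measured by ELISA after 24 h. Responses in either direction were fitted with DMSO as baseline.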
Read-out in experiment [2]: Macrophage colony-stimulating factor (MCSF), CSF1 (gene 1435)
The experiment in a line: BSK_LPS_MCSF: BioMAP Diversity Plus: LPS Assay for Macrophage colony-stimulating factor (MCSF) Biomarker Activity (AID 2283083). Summed up:
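Bidirectional fitting against DMSO was applied to M-CSF levels read by ELISA at 24 h post-dose. The system pairs human umbilical vein endothelium with peripheral blood mononuclear cells; parallel SRB staining tracked cytotoxicity.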

Read-out in experiment [3]: Tissue Factor, F3 (gene 2152)
The experiment in a line: BSK_LPS_TissueFactor: BioMAP Diversity Plus: LPS Assay for Tissue Factor Biomarker Activity (AID 2283084). Put shortly:
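Compound was added to an endothelial cell/PBMC co-culture, and after 24 h tissue factor (CD142) was read by ELISA. Gain or loss of signal was fitted against a DMSO baseline, and parallel SRB staining (560 nm) tracked overt cytotoxicity.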

Read-out in experiment [4]: Tumor necrosis factor (Homo sapiens) (UniProt P01375)
Nature of the experiment: BSK_LPS_TNFa: BioMAP Diversity Plus: LPS Assay for Tumour Necrosis Factor alpha (TNFa) Biomarker Activity (AID 2283085).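 As to AC50: TNFa protein level quantified by ELISA in the co-culture.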 Put shortly: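 Cells (umbilical vein endothelium plus peripheral blood mononuclear cells) were dosed with chemical, incubated 24 h, then TNFa was quantified by ELISA; values derive from bidirectional fitting with DMSO as baseline.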

Read-out in experiment [5]: Vascular cell adhesion molecule 1 (VCAM1), VCAM1 (gene 7412)
Nature of the experiment: BSK_LPS_VCAM1: BioMAP Diversity Plus: LPS Assay for Vascular cell adhesion molecule 1 (VCAM1) Biomarker Activity (AID 2283086). Put shortly:
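Cells are dosed in an LPS-stimulated endothelial/mononuclear co-culture and, after 24 h, VCAM-1 is quantified by ELISA. Activity in either direction is fitted relative to the DMSO negative control.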

Read-out in experiment [6]: CD38, CD38 (gene 952)
Nature of the experiment: BSK_SAg_CD38: BioMAP Diversity Plus: SAg Assay for CD38 Biomarker Activity (AID 2283087). Summed up: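 CD38 quantified by ELISA (fluorescence) in a superantigen-activated endothelial cell–PBMC co-culture at 24 h post-dose. Activity fitted in both directions relative to DMSO; parallel SRB and Alamar Blue cytotoxicity read-outs.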

Read-out in experiment [7]: CD40, CD40 (gene 958)
The experiment in a line: BSK_SAg_CD40: BioMAP Diversity Plus: SAg Assay for CD40 Biomarker Activity (AID 2283088). Put shortly:
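CD40 is measured by fluorescence ELISA in an endothelial/PBMC primary human co-culture at 24 h post-dose. Fitting is bidirectional, DMSO baseline. Parallel SRB staining (560 nm) flags cytotoxicity.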

Read-out in experiment [8]: CD69, CD69 (gene 969)
The experiment in a line: BSK_SAg_CD69: BioMAP Diversity Plus: SAg Assay for CD69 Biomarker Activity (AID 2283089).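 As to AC50: cell surface CD69 protein quantified by ELISA with fluorescence detection.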 Put shortly: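 Endothelial/PBMC co-culture; chemical added; 24 h incubation; CD69 ELISA with fluorescence detection; bidirectional fit vs DMSO.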

Read-out in experiment [9]: Monocyte Chemoattractant Protein-1 (MCP1), CCL2 (gene 6347)
The experiment in a line: BSK_SAg_MCP1: BioMAP Diversity Plus: SAg Assay for Monocyte Chemoattractant Protein-1 (MCP1) Biomarker Activity (AID 2283090). Summed up: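 Values derive from bidirectional fitting of ELISA-measured MCP1 against DMSO controls. Readings were taken 24 h after dosing human vascular endothelial cells co-cultured with peripheral blood mononuclear cells under superantigen stimulation.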

Read-out in experiment [10]: Monocyte Chemoattractant Protein-1 (MCP1), CCL2 (gene 6347)
Nature of the experiment: BSK_LPS_MCP1: BioMAP Diversity Plus: LPS Assay for Monocyte Chemoattractant Protein-1 (MCP1) Biomarker Activity (AID 2283081).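 As to AC50: secreted MCP-1 protein quantified by ELISA in culture supernatant.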 Put shortly:
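Secreted MCP-1 read by ELISA at 24 h post-dosing in an LPS-activated co-culture of endothelial cells with peripheral blood mononuclear cells. Fits run in both directions, DMSO as baseline; parallel SRB staining tracks overt cytotoxicity.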

Active and inactive are the calls of the source. The calls were made as follows: active = hit-call score of the fitted dose curve at least 0.9, where 1 is the maximum; inactive = score below 0.9.

What is called AC50 is the concentration giving half of the maximal activity seen.

Sequence of Tumor necrosis factor (Homo sapiens) (P01375 whole entry, looked up): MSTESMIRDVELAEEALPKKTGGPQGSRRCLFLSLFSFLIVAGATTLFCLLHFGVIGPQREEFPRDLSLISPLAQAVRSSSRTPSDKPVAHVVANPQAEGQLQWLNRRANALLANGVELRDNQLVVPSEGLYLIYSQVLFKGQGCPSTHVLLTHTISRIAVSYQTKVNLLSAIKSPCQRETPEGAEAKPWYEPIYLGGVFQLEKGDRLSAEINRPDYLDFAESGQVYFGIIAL

For `CCCCN1C(=O)[C@@H]([C@H](O)C2CCCCC2)NC(=O)C12CCN(Cc1ccc(Oc3ccc(C(=O)O)cc3)cc1)CC2`, the result in experiment [1], in experiment [2], in experiment [3], in experiment [4], in experiment [5] and in experiment [6] was inactive. The result in experiment [7], in experiment [8] and in experiment [9] was inactive.
As to `C=CCc1cc(S(=O)(=O)c2ccc(O)c(CC=C)c2)ccc1O`, the AC50 is 15.8 µM (active) in experiment [10]; 32.3 µM (active) in experiment [1]; 28.6 µM (active) in [2]; 29.8 µM (active) in [4]; 30 µM (active) in experiment [5]; 14.5 µM (active) in experiment [6]. The results for the AC50 in [7], in experiment [8] and in [9] were 11.6 µM (active), 24.3 µM (active) and 15.1 µM (active), respectively.
In the case of `O=C1CN(N=Cc2ccc([N+](=O)[O-])o2)C(=O)N1`, the outcome in experiment [10], in [1], in experiment [2], in experiment [4], in [6] and in [7] was inactive. For the same molecule, the result in experiment [8] and in experiment [9] was inactive. For the same molecule, the AC50 in experiment [5] is 20 µM (active).
As to `FC(F)(F)C(F)(F)C(F)(F)C(F)(F)C(F)(F)C(F)(F)I`, the outcome in experiment [10], in [1], in experiment [2], in experiment [4], in experiment [5] and in [6] was inactive. The outcome in experiment [7], in [8] and in [9] was inactive.
On to `FC(F)(F)COC(OCC(F)(F)F)OCC(F)(F)F`, for which the outcome in experiment [10], in experiment [1], in experiment [2], in experiment [4], in experiment [5] and in [6] was inactive. In addition, the result in experiment [7], in experiment [8] and in [9] was inactive.
Turning to `O=C(O)c1cccc(C[C@@H]2COc3ccc(OCc4nc5cc(F)ccc5s4)cc3[C@@H]2O)c1`, the outcome in experiment [10], in experiment [1], in experiment [2], in experiment [4], in experiment [5] and in experiment [6] was inactive. For the same molecule, the outcome in [7], in experiment [8] and in [9] was inactive.
As to `COCc1nnc(-c2ccc[n+]([O-])c2)n1-c1c(Cl)c(Cl)cc2[nH]c(=O)c(=O)[nH]c12`, the outcome in experiment [1], in [2], in [3], in [4], in experiment [5] and in [6] was inactive. In addition, the result in experiment [7], in [8] and in experiment [9] was inactive.
In the case of `OCCNCCO`, the outcome in experiment [10], in [1], in experiment [2], in [4], in experiment [5] and in experiment [6] was inactive. Moreover, the result in experiment [7], in experiment [8] and in [9] was inactive.
On to `CCCCCCCCCC`, for which the outcome in experiment [1], in experiment [2], in experiment [3], in [4], in [5] and in experiment [6] was inactive. For the same molecule, the outcome in [7], in experiment [8] and in experiment [9] was inactive.
`CCc1ccc(O)c(C(C)(C)C)c1`: the AC50 in experiment [1] was 25.3 µM (active); in experiment [4] it was 36.6 µM (active); in experiment [5] it was 30.5 µM (active); in experiment [6] it was 26.7 µM (active); in [7], 36 µM (active); in experiment [9], 20 µM (active). Moreover, the result in [2], in experiment [3] and in [8] was inactive.
For the molecule `O=c1[nH]cnc2c1ncn2[C@H]1CC[C@@H](CO)O1`, the result in experiment [10], in experiment [1], in experiment [3], in experiment [4], in experiment [5] and in experiment [6] was inactive. The outcome in [7], in [8] and in experiment [9] was inactive.
